Compound activity: PubChem, The Scripps Research Institute Molecular Screening Center
The list is not random: actives were taken first. Their share in the collection is about 3.4%.
GPR151 activ: human GPR151 activation | PathHunter beta-arrestin GPR151 cells, luminescence | hit rate 1% among 650,000 | AID 1508602 | activation, % at 11.2 µM | Q8TDV0; in the data active means activation above about 4.9%
Target sequence (Q8TDV0 whole entry, looked up): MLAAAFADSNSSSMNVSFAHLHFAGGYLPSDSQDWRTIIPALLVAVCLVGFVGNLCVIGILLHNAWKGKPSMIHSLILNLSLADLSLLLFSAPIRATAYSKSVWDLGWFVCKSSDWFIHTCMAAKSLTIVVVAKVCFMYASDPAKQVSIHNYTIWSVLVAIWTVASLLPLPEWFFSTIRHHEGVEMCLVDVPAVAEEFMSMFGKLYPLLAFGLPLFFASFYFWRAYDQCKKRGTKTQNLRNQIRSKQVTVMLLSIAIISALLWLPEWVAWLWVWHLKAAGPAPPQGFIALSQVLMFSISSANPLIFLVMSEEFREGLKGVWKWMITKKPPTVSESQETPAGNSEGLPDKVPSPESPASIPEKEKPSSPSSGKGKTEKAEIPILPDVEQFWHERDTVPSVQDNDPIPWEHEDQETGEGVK
TEAD-YAP block: TEAD-YAP interaction inhibition | inhibition, % at 9.12 µM | HEK-TIYL cells, TEAD-Gal4/YAP UAS-luciferase luminescence | hit rate 1.4% among 640,000; in the data active means inhibition above about 32%
FBW7 activator: human FBW7 E3 ligase activation, primary screen; Q969H0; AlphaScreen FBW7–phospho-cyclin E peptide binding, activator screen; normalized activity (activation), % at 26.1 µM; hit rate 0.13% among 650,000; AID 1259310; in the data active means normalized activity above about 1.9%;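 further: purified mutant Fbw7 with reduced substrate affinity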
MITF inh: inhibitors of human MITF; AID 1259374; O75030; hit rate 0.91% among 650,000; inhibition, % at 2.6 µM; AlphaScreen MITF homodimerization, bead proximity signal; in the data active means inhibition above about 50%
Each line names hits and unclear results; the compound was inactive in the other large screens.

COc1ccc(C(=O)N2CCNC(=O)C2CC(=O)Nc2cccc(Cl)c2Cl)cc1 (centres undefined)	none
O=C(O)c1cccc(N/N=C/c2cc(Br)cs2)c1	TEAD-YAP block 37.8
COc1ccc(N2C(=O)CC(SCCN)C2=O)cc1 (centres undefined)	FBW7 activator 2.5
CSc1nnc(C(C)(C)C)c(=O)n1/N=C/c1ccccc1O	MITF inh 75.5
COc1ccc(CC2(C)OC(c3ccncc3)=NN2C(C)=O)cc1 (centres undefined)	none
O=C1CCCC2=C1C(c1cccc(Cl)c1)Nc1ccc(C(=O)c3ccccc3)cc1N2 (centres undefined)	TEAD-YAP block 70
C=CCc1ccccc1OCCOc1ccc(/C=C2/C(=N)N3N=C(CCC)SC3=NC2=O)cc1OCC	none
O=C(NC(=S)NNC(=O)c1cc2ccccc2cc1O)c1ccco1	TEAD-YAP block 35
CN=c1scc(-c2cccs2)n1/N=C/c1ccc[nH]1	TEAD-YAP block 87
CCN(CC)S(=O)(=O)c1ccc2c(c1)c(=O)c(C(=O)N(C)CC(OC)OC)cn2C	none
Clc1ccc(CN2CCC(c3nc(-c4cccnc4)no3)CC2)s1	none
O=C(CCn1c(=O)oc2ccccc21)Nc1ccncc1	none
C/C(Cl)=C\Cn1c(Br)nc2c1c(=O)[nH]c(=O)n2C	none
O=C(Nc1ccncc1)c1ccc(C(=O)Nc2ccncc2)cc1	none
CC(C)[C@H]1CN(Cc2ccccc2F)CCN1C(=O)c1ccncc1	none
O=C1CC(c2ccc3c(c2)OCO3)CC2=C1C(c1ccccc1OCc1ccccc1)Nc1ccccc1N2 (centres undefined)	none
Cc1c(C(=O)Nc2nc3ccccc3s2)sc2nc(C)n(C)c(=O)c12	TEAD-YAP block 45
COc1ccccc1C(=O)NNC(=S)NC(=O)c1ccc(Cl)cc1Cl	FBW7 activator 5.1
Cc1ccc(C(=O)c2c(C)[n+](-c3ccccc3)c3scc(C)n23)cc1	TEAD-YAP block 34
COc1ccc(/C=N/Nc2nc3ccccc3s2)cc1	TEAD-YAP block 34
CCOc1ccc(C2C(=O)N(C3CCCCCC3)CC(=O)N2CC2COc3ccccc3O2)cc1OC (centres undefined)	none
COc1ccc(C(=O)Nc2c(Cl)cc(Cl)cc2C(=O)N2CCCC2)cc1	none
O/N=C1\CCCC\C1=C\c1ccco1	none
CC1C2CC(CN2C(=O)Cc2c[nH]c3ccccc23)CC1(C)C (centres undefined)	none
O=C(CNC(=S)N(Cc1ccccc1Cl)C1CCCC1)NCc1cccnc1	none
OCc1ccccc1-c1cnn2c(NCc3cccs3)ccnc12	TEAD-YAP block 63
CCCCNC(=O)c1cc(-c2cccc(OC)c2)on1	none
O=C(c1cc([N+](=O)[O-])ccc1Cl)N1CCN(c2cccc(Cl)c2)CC1	TEAD-YAP block 32.3
Cc1ccc2nc(-c3ccc(Br)cc3)cc(C(=O)OCC(=O)c3ccc(Cl)c([N+](=O)[O-])c3)c2c1	none
COCc1ccc([C@@H]2C[C@H]3CN(C4Cc5ccccc5C4)C(=O)[C@]34CCCN24)o1	none
CC(=O)N(/C=C1\Sc2ccccc2C1=O)c1ccc(C(=O)O)cc1	none
CCOC(=O)C1=C(C)NC(C)=C(C(=O)OCC)C1c1ccccc1F	FBW7 activator 2.1
COc1ccc(-c2ccc(NCCCN(C)C)nc2)cc1	none
O=C(Nc1c2c(nn1-c1ccc(Cl)cc1)CS(=O)(=O)C2)C1(c2ccc(Cl)cc2)CCCC1	none
COc1ccc(OC)c(CCNC(=O)c2cc3c(C)nc4ccccc4c3o2)c1	TEAD-YAP block 45.8
C=CCn1c(C)cc(C(=O)COC(=O)c2cccc(O)c2)c1C	TEAD-YAP block 87.0
CN=c1scc(-c2ccccc2Br)n1/N=C/c1ccco1	none
COc1ccc(C2Nc3ccc(C(=O)O)cc3C3C=CCC32)cc1 (centres undefined)	MITF inh 73
COc1ccc(CSc2nc3ccccc3c(=O)n2-c2ccccc2)cc1OC	none
CN(C)c1ccc(S(=O)(=O)NCC(=O)OCC(=O)NC(N)=O)cc1[N+](=O)[O-]	none
Cc1nnc(-c2ccc(N3CCc4ccccc4C3)c([N+](=O)[O-])c2)o1	TEAD-YAP block 45
CC(C)n1cnc2c(NCCc3ccc(O)cc3)nc(Nc3ccc4ncccc4c3)nc21	TEAD-YAP block 39
Cc1ccn2c(N)c(-c3ccccc3)nc2c1	none
COc1cc(/C=C2\Oc3c(ccc(O)c3CN3CCCCC3)C2=O)cc(OC)c1OC	TEAD-YAP block 32
CCOc1ccc(S(=O)(=O)N2CCCc3ccccc32)c2cccnc12	TEAD-YAP block 48
Cc1nn(C)c(C)c1-c1nc(NCCOc2ccccc2)c2ncn(CCN3CCCC3=O)c2n1	none
CCOC(=O)C1CCCN(C(=O)c2cc3c(-c4cccc(OC)c4)nn(C)c3s2)C1 (centres undefined)	TEAD-YAP block 38
NC(=O)c1c(NC(=O)C2CCCO2)sc2c1CCCCCC2 (centres undefined)	none
CCc1ccccc1-n1c(C)cc(/C=C2/C(=N)N3C=CSC3=NC2=O)c1C	TEAD-YAP block 62
O=S(=O)(c1ccccc1)N1CCC(CO)(Cc2cccc(C(F)(F)F)c2)CC1	none
CCOC(=O)c1ccccc1NC(=O)CN(c1ccccc1OCC)S(C)(=O)=O	none
O=C(Nc1cccc([N+](=O)[O-])c1)c1ccco1	none
CC(C(=O)c1ccc(-c2ccccc2)cc1)[n+]1ccc2ccccc2c1 (centres undefined)	TEAD-YAP block 56.0
O=C(N/N=C\c1ccccc1F)c1cnccn1	none
Cc1ccc(CNc2c(-c3ccccc3)c(=O)c2=O)cc1	none
O=C(N/N=C\c1cccc(O)c1)c1ccccn1	TEAD-YAP block 74.4
Fc1ccc2nc(Nc3nc(-c4ccccn4)cs3)sc2c1	TEAD-YAP block 52
Cn1ncc([N+](=O)[O-])c1C(=O)Nc1cc(OCC(F)(F)F)cc(OCC(F)(F)F)c1	none
Cc1cc(=O)oc2c1ccc1oc(C(=O)c3ccccc3)c(-c3ccccc3)c12	TEAD-YAP block 72
O=c1oc2cc(Br)c(O)c(Br)c2s1	MITF inh 58.6
CC(=O)N1CCN(Cc2ccc3c(c2)CN(CCC(C)c2ccc(C)o2)CCO3)CC1 (centres undefined)	none
O=C(NCCc1ccc(F)cc1)c1ccc([N+](=O)[O-])cc1	none
O=C(NNc1ccc(C(F)(F)F)cc1[N+](=O)[O-])C(F)(F)F	FBW7 activator 2.5
Cc1cccc(Cn2c(NCc3ccco3)nc3c2c(=O)n(C)c(=O)n3C)c1	TEAD-YAP block 46
Nc1cc2c3c(c1)C(c1ccccc1)CCN3CCC2c1ccccc1 (centres undefined)	FBW7 activator 6.3
COc1ccc(Cl)cc1C(=O)NCc1ccc2c(c1)cc(C)n2C	TEAD-YAP block 44
COc1cc(C=C(C#N)C#N)ccc1OC(=O)c1cccs1	none
O=C(O)CNC(=O)c1cc2c3c(c1)C1C=CCC1C(c1ccc(F)cc1)N3CC1CC=CC21 (centres undefined)	MITF inh 73
Cc1ccc(C(C)(C)C)c(OCCOCCNCCN)c1	none
